High-throughput results (PubChem)
This is a sample that favours compounds with a hit; in the whole collection about 4.8% have one here.
DAX1 inh-1: DAX1 (NR0B1) inhibitors on StAR promoter, primary screen, cell-based, luminescence, SF-1 (NR5A1), full-length DAX-1; HEK293T StAR-luciferase reporter, SF-1/DAX-1 repression relief; inhibition, % at 6.8 µM; AID 652010, 2013; 370,000 tested, 1.1% active;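 active = inhibition above the mean over all tested compounds plus 3 SD, cut at about 3.6% in these data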;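 also: 0% = DAX-1 cells with DMSO and 100% = cells lacking DAX-1 with DMSO; higher inhibition means more luminescence from relief of DAX-1 repression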
Rev-erbA mod: modulators of Rev-erb alpha DNA binding, primary screen, biochemical, FITC-DNA, fluorescence polarization, uHTS. Rev-erbα–FITC-DNA binding, 90 min. activity, % at 10 µM. 370,000 tested, 0.79% active. Nuclear receptor subfamily 1 group D member 1 (Homo sapiens), P20393. AID 1259318, 2017;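 active = activity above about 14%, limit read from the data; passing the limit was not always enough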;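 also: 0% = DMSO wells with 35 nM protein and 100% = DMSO wells with 750 nM protein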
ssDAF12 agonist: S. stercoralis DAF-12 nuclear receptor activators, primary screen, cell-based, luminescence, HEK293, GRIP1 co-expression, lit1-tk-luc. Nuclear hormone receptor DAF-12 (Strongyloides stercoralis). HEK293 ssDAF-12/GRIP1 lit1-tk-luc reporter; % of 3 µM dafachronic acid response. activation, % at 6.8 µM. 370,000 tested, 1% active. AID 652126, 2013;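 active = activation above the mean over all tested compounds plus 3 SD, cut at about 0.9% in these data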;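 also: 0% = DMSO-only wells and 100% = 3 µM delta7-dafachronic acid wells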
hgDAF-12 ag: H. glycines DAF-12 receptor agonists, primary screen, cell-based, luminescence, HEK293, GAL4 fusion, UAS-luciferase. Nuclear hormone receptor DAF-12 (Heterodera glycines), GAL4 fusion. HEK293 GAL4-hgDAF12 UAS-luciferase reporter, agonist luminescence; normalized to butyrate control. activation, % at 6.8 µM. 370,000 tested, 1.8% active. AID 687014, 2013;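 active = activation above a cutoff set at the mean of all screened compounds plus 3 SD, cut at about 10% in these data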;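 also: 0% = DMSO wells and 100% = sodium butyrate wells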
DAX1 inh-2: DAX1 (NR0B1) inhibitors, primary screen, cell-based, HEK293, Gal4-DAX1, luciferase luminescence; HEK293 Gal4-DAX1 luciferase reporter; inhibition, % at 6.75 µM; 340,000 tested, 0.99% active;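 active = inhibition above the mean over all tested compounds plus 3 SD, cut at about 4.2% in these data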;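 also: 0% = DAX1-transfected cells with DMSO and 100% = empty-vector control cells with DMSO; inhibition shows as a rise in luminescence from relieved DAX1 repression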
Target sequence (P51843 207-470 limits assumed): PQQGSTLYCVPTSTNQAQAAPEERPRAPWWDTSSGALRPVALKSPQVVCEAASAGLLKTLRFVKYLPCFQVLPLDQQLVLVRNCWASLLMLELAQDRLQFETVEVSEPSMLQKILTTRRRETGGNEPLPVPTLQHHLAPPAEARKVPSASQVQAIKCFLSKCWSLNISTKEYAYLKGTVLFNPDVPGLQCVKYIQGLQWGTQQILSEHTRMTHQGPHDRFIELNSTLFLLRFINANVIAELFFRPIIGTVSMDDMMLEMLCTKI
hcDAF-12 act: H. contortus DAF-12 nuclear receptor activators, primary screen, cell-based, luminescence, HEK293, lit1-tk-luc reporter | HEK293 hcDAF-12 lit1-tk-luc reporter; 0% DMSO, 100% Δ7-dafachronic acid | activation, % at 6.8 µM | 370,000 tested, 1.4% active | AID 652067, 2013;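 active = activation above the mean of all tested compounds plus 3 SD, cut at about 5.5% in these data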;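 also: 100% = response to 3 µM Δ7-dafachronic acid high control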
DAX1 conf: DAX1 (NR0B1) inhibitors relieving SF-1 repression, confirmation, cell-based, luminescence, HEK293T, full-length DAX-1, SF-1 activated StAR promoter. inhibition, % at 6.8 µM. HEK293T StAR-promoter luciferase reporter, SF-1/DAX-1 repression. shares compounds with DAX1 inh-1. AID 652134, 2013. 2,400 tested, 87% active;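 active = inhibition above the average of every tested compound plus 3 SD, cut at about 3.8% in these data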;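 also: 0% = DAX-1 cells with DMSO and 100% = no DAX-1 control cells with DMSO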
SF1 AF2mut Luc: StAR reporter signal changes without DAX1, counter-screen for DAX1 inhibitor project, cell-based, luminescence, AF-2 mutant SF-1, transactivation | shares compounds with DAX1 inh-1 | HEK293 StAR-luciferase, SF-1 AF2 mutant | inhibition, % at 6.8 µM | 2,400 tested, 78% active;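 active = inhibition above the mean of all tested compounds plus 3 SD, cut at about 3% in these data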;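 also: 0% = DAX-1 transfected cells with DMSO and 100% = cells without DAX-1 with DMSO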
An asterisk follows results filed as active; nt = not tested or not shown.

SMILES	DAX1 inh-1	Rev-erbA mod	ssDAF12 agonist	hgDAF-12 ag	DAX1 inh-2	hcDAF-12 act	DAX1 conf	SF1 AF2mut Luc
COc1ccc(NC(=O)CN(C)C(=O)CSc2nc3ccccc3s2)cc1	5.0*	-6	1	8	2	4	2	2
C[C@@H]1CN([C@@H](C)CO)C(=O)CCCn2cc(nn2)CO[C@H]1CN(C)C(=O)Nc1ccc(C(F)(F)F)cc1	-1	1	-1	2	nt	-1	nt	nt
CCOC(=O)C1=NNC(C(=O)OCC)C1c1ccccc1 (stereo not given)	0	-4	-1	-2	1	-1	nt	nt
Cc1ccc(CN2CC=CS2(=O)=O)cc1	-1	-4	1	-1	nt	-1	nt	nt
C/C(=N\NC(=O)c1ccn(C)n1)c1ccc(NC(=O)c2cccc(F)c2)cc1	8.4*	0	0	9	0	2	-2	-1
CC(=O)Nc1ccc(S(=O)(=O)NCC2CCN(C(=O)C(=O)c3cccs3)CC2)cc1	-1	-2	0	1	nt	0	nt	nt
COc1ccc(OCCSc2nc3nc(C)cc(C)n3n2)cc1	0	2	-2	-4	2	-1	nt	nt
O=C(O)CCCC[n+]1ccccc1	0	-1	-2	1	nt	-1	nt	nt
c1ccc(CSc2nc3ncccn3n2)cc1	6.8*	4	0	10	1	2	8.4*	4.8*
O=C(COC(=O)c1ccco1)Nc1nc2ccc([N+](=O)[O-])cc2s1	0	9	-1	-1	-1	0	nt	nt
COc1ccc(-c2sc3ccccc3c2-c2ccc(OC)cc2F)cc1	5.3*	6	-1	3	nt	2	1	2
COc1ccc(NC(=O)CSc2nccn2Cc2ccco2)cc1	5.2*	5	0	8	1	1	6.8*	6.0*
C=CS(=O)(=O)N(Cc1nnn(Cc2ccccc2)c1Br)[C@@H](CC(C)C)C(=O)OC	-3	-6	-2	-2	nt	-2	nt	nt
COc1ccc(CNc2nc3nc(C)cc(C)n3n2)cc1	2	-2	-1	2	1	0	nt	nt
O=C(OCC#CCSc1nnc(-c2cccc(F)c2)o1)c1ccc(F)cc1	nt	1	-1	0	nt	1	nt	nt
Clc1cccc(-c2nc3ccc(Br)cn3c2Cc2ccccc2)c1	6.7*	-4	-1	4	nt	1	4.6*	1
Nc1c(C(=O)Nc2ccc3c(c2)OCCO3)nnn1Cc1cccc(Cl)c1	5.2*	-6	-1	3	0	2	11*	4.3*
CC1CCc2sc(C(=O)NC(C)C3CCCO3)cc2C1 (stereo not given)	5.3*	-3	0	6	0	-1	4.3*	2
CC(=O)Nc1ccc(NC(=S)NC(=O)C2CCCC2)cc1	4.9*	0	-1	4	1	0	2	0
C/C(Cc1ccccc1)=N\NC(=O)c1ccccn1	8.5*	0	0	12*	2	3	3	1
O=C(Nc1ccc(NC(=O)C2CC2)cc1)c1cccs1	7.1*	5	0	7	1	2	8.3*	5.3*
O=C(Nc1nccs1)c1c(O)c2c([nH]c1=O)CCCC2	0	15	0	7	0	2	nt	nt
COc1cccc(/C=C/C(=O)NNC(=O)c2ccccc2)c1OC	5.2*	2	-1	8	3	3	5.1*	2
COc1ccccc1C(=O)NNC(=O)c1ccc(C)cc1	0	0	0	3	0	0	nt	nt
CC1CCCN(c2cccc3c2S(=O)(=O)N([C@H](C)c2ccccc2)C[C@@H](COCc2ccccc2)O3)C1 (stereo not given in full)	0	1	-1	0	nt	0	nt	nt
SMILES	DAX1 inh-1	Rev-erbA mod	ssDAF12 agonist	hgDAF-12 ag	DAX1 inh-2	hcDAF-12 act	DAX1 conf	SF1 AF2mut Luc
Cn1ccnc1SCC(=O)Nc1ccc2ccccc2c1	5.7*	-3	1.2*	9	0	5	10*	6.3*
Cc1nc(NC(=O)CSC2=NCCS2)sc1C(=O)N(C)C	12*	-8	-1	3	0	2	11*	4.5*
Cc1cccc(NC(=O)c2nc[nH]c2C(=O)N(C)CCO)c1	0	5	-1	1	nt	-1	nt	nt
CC1(C)OC(=O)C2=C(CC(CCc3ccccc3)OC2c2cccc(C(F)(F)F)c2)O1 (stereo not given)	0	-3	0	-2	nt	0	nt	nt
CC1(C2CC2)NC(=O)N(CC(=O)N2CCN(c3ccccc3)CC2)C1=O (stereo not given)	6.7*	-8	-1	1	0	0	0	0
Fc1cccc(Cn2ccc3ccc(-c4ccc5ccn(Cc6ccccc6)c5c4)cc32)c1	-1	0	-1	3	nt	-1	nt	nt
Cc1ccc2nc(NC(=O)COC(=O)c3cccnc3)sc2c1	5.6*	2	-1	12*	1	4	4.0*	3
O=C(C[n+]1ccc2ccccc2c1)c1ccc2ccc3ccccc3c2c1	5.3*	10	-1	2	nt	1	-3	-1
CCC(C)c1ccc(NC(=O)Nc2cccnc2)cc1 (stereo not given)	6.4*	0	1	9	2	0	4.7*	3.6*
Nc1ccc(C(=O)Nc2nccs2)cc1	4.8*	-5	-1	10	1	3	5.1*	4.7*
CCN1CCN(S(=O)(=O)c2ccc(Cl)c(C(=O)NCCc3ccccc3)c2)CC1	5.6*	-1	0	7	1	2	3	3
c1ccc2nc(NN=C3CCCCC3)ccc2c1	4.5*	1	1.8*	10	3	6.7*	7.4*	3.1*
COC(=O)[C@]12C[C@H](CC(=O)N3CCCCC3)C(=O)N(CCC3=CCCCC3)C1=C[C@H](C1CCCC1)O[C@@H]2C	1	-3	-1	2	nt	0	nt	nt
